Records with an inconclusive call do not appear. The source made the active and inactive calls. Rule for the calls, unless noted: active = hit-call score of the fitted dose curve at least 0.9, where 1 is the maximum; inconclusive = response in the unintended direction; inactive = score below 0.9.

From PubChem BioAssay (EPA / NIEHS) come the findings set out here.

A short description of the first test: CCTE_Mundy_HCI_hN2_NOG_NeuriteCount: CCTE's Neurite Outgrowth Assay in human hN2 cells for Neurite Count, Mundy Lab (AID 2284219). In a few lines: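 In this morphology assay, hNP1-derived neurons received test chemical 2 h post-plating and were fixed two days later in warm paraformaldehyde/sucrose containing Hoechst 33342. Neurites, labelled by rabbit anti-βIII-tubulin (1:800) and Alexa Fluor-488 (1:500), were counted automatically.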
For the molecule `CCCCC(CC)COC(=O)c1ccccc1C(=O)OCC(CC)CCCC` (stereo unspecified), the result was inactive.
With `CNC(=O)ON=CC(C)(C)SC`, the molecule was classed as inactive.
With `COP(N)(=O)SC` (stereo unspecified), the molecule was classed as inactive.
The AC50 is the midpoint of the concentration-response curve, whichever way the signal moves. Turning to `CCOC(=O)CC(SP(=S)(OC)OC)C(=O)OCC` (stereo unspecified), the AC50 is 34.8 µM (active).

The nature of the next test: CCTE_Mundy_HCI_hN2_NOG_NeuriteLength: CCTE's Neurite Outgrowth Assay in human hN2 cells for Neurite Length, Mundy Lab (AID 2284220). In a few lines: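 Read-out is neurite length from high-content imaging of βIII-tubulin/Alexa Fluor-488-labelled neurons, referenced to DMSO controls.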
For the molecule `CCCCC(CC)COC(=O)c1ccccc1C(=O)OCC(CC)CCCC` (stereo unspecified), the molecule was classed as inactive.
Turning to `CNC(=O)ON=CC(C)(C)SC`, the result was inactive.
Take `COP(N)(=O)SC` (stereo unspecified): the molecule was called inactive.
Regarding `CCOC(=O)CC(SP(=S)(OC)OC)C(=O)OCC` (stereo unspecified), the AC50 was 34.2 µM (active).

A further test in a line: CCTE_Mundy_HCI_hN2_NOG_NeuronCount: CCTE's Neurite Outgrowth Assay in human hN2 cells for Neuron Count, Mundy Lab (AID 2284221). In short, it runs like this: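 Read-out is the number of betaIII-tubulin-positive neurons imaged by automated high-content analysis, with DMSO as negative control.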
Take `CCCCC(CC)COC(=O)c1ccccc1C(=O)OCC(CC)CCCC` (stereo unspecified): the molecule was classed as inactive.
For the molecule `CNC(=O)ON=CC(C)(C)SC`, the molecule was called inactive.
For `CCOC(=O)CC(SP(=S)(OC)OC)C(=O)OCC` (stereo unspecified), the AC50 is 33.6 µM (active).

The next test can be described thus: CCTE_Mundy_HCI_Cortical_Synap_Neur_Matur_NeuriteCount: CCTE's Synaptogenesis and Neurite Maturation Assay in rat cortical cells for Neurite Count, Mundy Lab (AID 2284222; active = hit-call score of the fitted dose curve at least 0.9, where 1 is the maximum; inactive = score below 0.9;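 for outcome: exposure from day 7 to day 12 in vitro with readout at day 12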). In a few lines: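 Primary rat cortical cells were plated, treated with AraC at DIV 5, then exposed to chemicals from DIV 7 through DIV 12. After fixation and immunostaining for MAP2 and synaptophysin, imaging quantified neurites, with DMSO as the negative control.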
Turning to `CCCCC(CC)COC(=O)c1ccccc1C(=O)OCC(CC)CCCC` (stereo unspecified), the AC50 was 4.84 µM (active).
As to `COC(=O)N(OC)c1ccccc1COc1ccn(-c2ccc(Cl)cc2)n1`, the AC50 is 0.105 µM (active).
Take `CC(C)(C)c1ccc(CSc2cnn(C(C)(C)C)c(=O)c2Cl)cc1`: the AC50 is 0.00118 µM (active).
For the molecule `N#Cc1nn(-c2c(Cl)cc(C(F)(F)F)cc2Cl)c(N)c1S(=O)C(F)(F)F` (stereo unspecified), the call was inactive.
Consider `Cc1ccc(-c2c(Cl)nc(C#N)n2S(=O)(=O)N(C)C)cc1`, for which the AC50 was 80.2 µM (active).
On to `CCCCOC(=O)c1ccccc1C(=O)OCCCC`, for which the AC50 is 85.8 µM (active).
As to `C=CCC1=C(C)[C@@H](OC(=O)[C@@H]2[C@@H](C=C(C)C)C2(C)C)CC1=O`, the AC50 was 23.7 µM (active).
On to `CN(C)C(=S)SSC(=S)N(C)C`, for which the concentration at half-maximal activity (AC50) is 0.0585 µM (active).
Consider `CNC(=O)ON=CC(C)(C)SC`, for which the molecule was called inactive.
As for `C=CCC1=C(C)C(OC(=O)C2C(C=C(C)C)C2(C)C)CC1=O` (stereo unspecified), the outcome was inactive.
